# Several values for one entry are separate records, joined by “and”; a condition that tells them apart may be missing. Identical values can stand only once. Results filed as inconclusive are left out. Where a call stands in place of a potency, no number is given. Activity calls are given as the source filed them. Unless noted, calls follow the shape of the dose curve; as a rule, active = well fitted curve in the direction sought with a large enough effect; inconclusive = small, poorly fitted or top-dose-only effect, or another doubt; inactive = no such curve, though single readings can be large; an effect the other way counts as inactive or inconclusive.
# Key:
# [1] = Cellular Toxicity (caspase-3) HepG2 (AID 654);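 also: cells exposed to compound for 16 hours before reading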
# Summary of the method: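 HepG2 cells (1500/well) were treated 16 h at 37 °C in complete medium, then caspase 3/7 activity was read by Caspase-Glo luminescence. Data were normalized to DMSO and 100 uM tamoxifen; AC50 came from Hill-equation fits of qHTS concentration-response.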
# [2] = Cellular Toxicity (caspase-3) HUV-EC-C (AID 656)
# Summary of the method: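 Concentration-dependent caspase 3/7 induction was assessed in HUV-EC-C cells exposed for 16 hours. Data scaled between DMSO and tamoxifen (100 uM) controls.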
# [3] = Cellular Toxicity (caspase-3) SHSY5Y (AID 657)
# Summary of the method: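 Readout: caspase-cleaved peptide-aminoluciferin substrate driving luciferase light in SH-SY5Y neuroblastoma cells after 16 h treatment. Response normalized to DMSO and 10 uM staurosporine controls.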
# [4] = Cellular Toxicity (caspase-3) BJ (AID 658)
# Summary of the method: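 BJ human foreskin fibroblasts, 1000 cells/well, treated 16 hours at 37 °C in complete medium; caspase 3/7 activity by Caspase-Glo luminescence after 1 hr at room temperature. Normalized to DMSO and 10 uM staurosporine; AC50 from Hill fits.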
# [5] = Cellular Toxicity (caspase-3) MRC-5 (AID 659)
# Summary of the method: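 MRC-5 human normal lung fibroblasts, 1500 cells/well, treated 16 h at 37 °C in complete medium. Caspase 3/7 measured by Caspase-Glo luminescence after 1 h at room temperature. Normalized to DMSO and 10 uM staurosporine; AC50 from Hill fit.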
# [6] = Cellular Toxicity (caspase-3) Mesangial (AID 660)
# Summary of the method: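 Human renal glomerular mesangial cells, 1000/well, 5 h at 37 C before 16 h compound treatment. Caspase-Glo 3/7 luminescence after 20 min; normalized to DMSO and 100 uM tamoxifen, AC50 from Hill fit.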
# [7] = Cellular Toxicity (caspase-3) SK-N-SH (AID 661)
# Summary of the method: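 Human SK-N-SH neuroblastoma cells, 1500/well, were exposed to compounds for 16 hours at 37 °C. Caspase-Glo 3/7 luminescence was normalized to DMSO (basal) and 10 uM staurosporine (100%), and AC50 came from a Hill fit.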
# [8] = Cellular Toxicity (caspase-3) H-4-II-E (AID 663);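 also: cells exposed to compound for 16 hr before readout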
# Summary of the method: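 Rat hepatoma H-4-II-E cells (1500/well) plated 5 hr, then exposed to compound titrations for 16 hr at 37 °C. Caspase-Glo 3/7 luminescence read after 20 min at RT; data normalized to DMSO and 100 uM tamoxifen, AC50 from Hill fits.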
# [9] = Cellular Toxicity (caspase-3) Hek293 (AID 664);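 also: cells exposed to compound for 16 h at 37 °C before readout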
# Summary of the method: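 HEK293 cells in complete medium treated 16 h at 37 °C, then Caspase-Glo 3/7 luminescence read after 20 min at room temperature. Normalized to DMSO and 100 uM tamoxifen; AC50 from Hill fit of concentration-response.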
# [10] = Cellular Toxicity (caspase-3) N2a (AID 665);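 also: compound exposure lasted 16 h at 37 °C before readout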
# Summary of the method: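 Mouse N2a neuroblastoma cells, 1500 per well, treated 16 h at 37 °C in complete medium; caspase-3/7 activity by Caspase-Glo luminescence after 1 h. Normalized to DMSO and 10 uM staurosporine; AC50 from Hill fits.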
# [11] = Cellular Toxicity (caspase-3) NIH 3T3 (AID 666)
# Summary of the method: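 Mouse NIH 3T3 fibroblasts (1000/well) treated 16 h at 37 C; caspase-3/7 activity measured by Caspase-Glo 3/7 luminescence after 20 min. Normalized to DMSO and 100 uM tamoxifen; AC50 from Hill fits.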
# [12] = Cellular Toxicity (caspase-3) Renal Proximal Tubule (AID 667);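 also: cells exposed to compound for 16 hours at 37 °C before detection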
# Summary of the method: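 Caspase-Glo 3/7 read-out, rat primary kidney proximal tubule cells. Compound exposure 16 h, 37 °C; detection after 1 h at RT. Activity scaled to DMSO and 10 uM staurosporine.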
# [13] = molecular target: Thyroid hormone receptor beta (Homo sapiens) (UniProt P10828); assay: qHTS assay for small molecule agonists of thyroid hormone receptor beta signaling (AID 588545; calls by dose curve)
# Summary of the method: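 TR-UAS-bla-GripTite HEK 293 cells in medium with 2% charcoal/dextran FBS, 0.1 mM NEAA and 1 mM sodium pyruvate were treated with titrated compounds for 18 hrs at 37 C. Beta-lactamase reporter was read with CCF4 dye (ex 405, em 460/530 nm); EC50 from Hill fits.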
# [14] = qHTS assay for small molecule activators of the p53 signaling pathway (AID 651743; active = well fitted activation curve with a large enough effect in the signal ratio, not every such curve was filed as active; the % refers to the signal ratio; also: series mostly up to about 92 µM); conditions: HCT-116 p53RE-bla, beta-lactamase FRET ratio, 16 h; activation: stronger effect = higher value
# Summary of the method: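 p53RE-bla HCT-116 cells carrying a beta-lactamase reporter under p53 response elements were exposed to compounds for 16 hours at 37 C. Reporter activity read as fluorescence after 2 hours at room temperature with LiveBLAzer B/G FRET substrate.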
# [15] = qHTS assay for small molecule activators of the nuclear factor-kappa B (NF-kB) signaling pathway (AID 651749; active = well fitted activation curve with a large enough effect in the signal ratio; the % refers to the signal ratio; also: series mostly up to about 77 µM); conditions: NF-kB-bla ME-180 cells, beta-lactamase FRET ratio, 16 h; activation: stronger effect = higher value
# Summary of the method: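 NF-kB-bla ME-180 cells carrying a beta-lactamase reporter under an NF-kB response element, 2,000 cells/well, exposed to compound for 16 hr at 37C; FRET-based beta-lactamase fluorescence read-out of pathway activation.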
# [16] = molecular target: Tumor necrosis factor (Homo sapiens) (UniProt P01375); assay: qHTS assay to identify small molecules that stimulate Tumor Necrosis Factor-alpha (TNF-alpha) secretion (AID 651757; active = well fitted curve in the direction sought with a large enough effect in the signal ratio; the % refers to the signal ratio)
# Summary of the method: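 THP-1 cells (3000/well) exposed to compounds 17 hrs at 37 C. Secreted TNF-alpha detected by HTRF with cryptate- and XL665-labeled anti-TNF-alpha antibodies after 3 hr at room temperature.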
# [17] = qHTS assay for environmental chemicals that activate the Aryl hydrocarbon Receptor (AhR) signaling pathway (AID 651777); conditions: 1A2-DRE human hepatoma cells, luciferase, 24 h; activation: stronger effect = higher value; also: nearly all actives have a fitted effect of over 15% in size
# Summary of the method: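 Reporter gene assay: hepatoma cells with DRE/CYP1A2-luciferase, 24 hr compound incubation at 37 C, 5% CO2, luminescence after One-Glo (30 min, RT).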
# [18] = molecular target: Peroxisome proliferator-activated receptor alpha (Homo sapiens) (UniProt Q07869); assay: qHTS assay for small molecule agonists of the peroxisome proliferator-activated receptor alpha (PPARalpha) signaling pathway (AID 651778); conditions: PathHunter PPARalpha complementation, chemiluminescence, 6 h; stronger effect = higher value
# Summary of the method: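 Enzyme-fragment complementation assay in which ligand-bound PPARalpha translocates and forms an active enzyme that generates chemiluminescence. Cells were plated overnight, exposed to compound for 6 hr at 37 C, and then given detection reagent for 60 min at room temperature.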
# [19] = qHTS assay for small molecule agonists of the antioxidant response element (ARE) signaling pathway measured by Nrf2-dependant transcriptional activity (AID 720636; active = well fitted curve in the direction sought with a large enough effect in the repeat runs; an effect the other way counts as inactive or inconclusive; also: potency is read from the fitted curve at half-maximal effect)
# Summary of the method: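 Nrf2-dependent transcription is measured in ARE-luc HepG2 cells: compound is applied for 16 hr at 37 C after a 6 hr attachment period, and luciferase activity is quantified by luminescence using ONE-Glo.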
# [20] = molecular target: Nuclear receptor subfamily 1 group I member 2 (Rattus norvegicus) (UniProt Q9R1A7); assay: qHTS assay for small molecule activators of the rat pregnane X receptor (rPXR) signaling pathway (AID 651751; call rule not given here); conditions: rPXR reporter cells, luciferase (One-Glo), 24 h
# Sequence of Nuclear receptor subfamily 1 group I member 2 (Rattus norvegicus) (Q9R1A7 whole entry, looked up): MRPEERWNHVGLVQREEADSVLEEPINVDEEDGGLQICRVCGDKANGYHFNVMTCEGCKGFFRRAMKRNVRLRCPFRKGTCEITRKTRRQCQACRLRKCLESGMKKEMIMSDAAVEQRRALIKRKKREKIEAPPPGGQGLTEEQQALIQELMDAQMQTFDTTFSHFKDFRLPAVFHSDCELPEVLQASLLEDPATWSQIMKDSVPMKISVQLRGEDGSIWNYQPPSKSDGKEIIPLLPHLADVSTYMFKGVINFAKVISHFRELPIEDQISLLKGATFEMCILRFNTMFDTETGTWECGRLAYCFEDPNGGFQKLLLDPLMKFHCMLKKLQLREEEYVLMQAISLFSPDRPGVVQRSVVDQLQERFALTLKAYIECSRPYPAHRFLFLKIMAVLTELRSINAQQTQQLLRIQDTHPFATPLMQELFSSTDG
# Sequence of Thyroid hormone receptor beta (Homo sapiens) (P10828 whole entry, looked up): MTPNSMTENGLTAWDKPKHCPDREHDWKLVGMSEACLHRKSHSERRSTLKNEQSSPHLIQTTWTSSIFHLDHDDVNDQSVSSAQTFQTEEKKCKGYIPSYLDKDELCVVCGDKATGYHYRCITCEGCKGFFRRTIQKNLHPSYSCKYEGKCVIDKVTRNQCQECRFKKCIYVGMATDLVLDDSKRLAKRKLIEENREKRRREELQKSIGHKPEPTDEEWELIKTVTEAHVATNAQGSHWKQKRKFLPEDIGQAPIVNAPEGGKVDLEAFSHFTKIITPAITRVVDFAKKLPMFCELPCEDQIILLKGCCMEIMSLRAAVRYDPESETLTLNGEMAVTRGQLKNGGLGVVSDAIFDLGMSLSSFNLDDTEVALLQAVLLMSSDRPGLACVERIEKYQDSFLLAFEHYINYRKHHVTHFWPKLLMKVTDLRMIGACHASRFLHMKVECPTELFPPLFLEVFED
# Sequence of Peroxisome proliferator-activated receptor alpha (Homo sapiens) (Q07869 whole entry, looked up, the tested form may be a part): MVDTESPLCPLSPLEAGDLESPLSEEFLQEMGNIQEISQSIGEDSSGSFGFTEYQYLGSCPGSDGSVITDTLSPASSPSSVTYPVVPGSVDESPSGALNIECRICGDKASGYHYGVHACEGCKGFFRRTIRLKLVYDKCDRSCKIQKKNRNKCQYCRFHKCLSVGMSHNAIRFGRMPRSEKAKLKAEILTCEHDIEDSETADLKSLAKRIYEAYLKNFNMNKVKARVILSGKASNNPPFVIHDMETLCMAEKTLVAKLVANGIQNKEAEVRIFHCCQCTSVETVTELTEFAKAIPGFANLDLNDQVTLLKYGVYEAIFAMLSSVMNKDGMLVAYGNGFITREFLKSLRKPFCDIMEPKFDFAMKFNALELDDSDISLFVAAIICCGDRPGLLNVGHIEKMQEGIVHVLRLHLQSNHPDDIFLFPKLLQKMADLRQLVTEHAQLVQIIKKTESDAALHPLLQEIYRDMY
# Sequence of Tumor necrosis factor (Homo sapiens) (P01375 whole entry, looked up): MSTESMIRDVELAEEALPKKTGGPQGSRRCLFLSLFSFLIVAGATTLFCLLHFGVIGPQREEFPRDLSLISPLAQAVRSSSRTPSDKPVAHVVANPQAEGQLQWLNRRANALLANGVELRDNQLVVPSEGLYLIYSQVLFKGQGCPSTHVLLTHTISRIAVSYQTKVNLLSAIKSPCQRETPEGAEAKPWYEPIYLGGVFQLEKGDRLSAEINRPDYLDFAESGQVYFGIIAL
smiles,measurement,setting,value
CC(C)(c1ccc(OCC2CO2)cc1)c1ccc(OCC2CO2)cc1 (stereo not given),outcome,[1],inactive
same,outcome,[2],inactive
same,outcome,[3],inactive
same,outcome,[4],inactive
same,outcome,[5],inactive
same,outcome,[6],inactive
same,outcome,[7],inactive
same,outcome,[8],inactive
same,outcome,[9],inactive
same,outcome,[10],inactive
same,outcome,[11],inactive
same,outcome,[12],inactive
same,Potency,[13],inactive
same,activation,[14],1.86% (inactive) and -8.3% (inactive)
same,activation,[15],-1.34% (inactive) and -1.67% (inactive)
same,outcome,[16],inactive
same,activation,[17],-0.167% (inactive) and 1.71% (inactive)
same,max response,[18],-4.29% (inactive) and -0.125% (inactive)
same,Potency,[19],66.8 µM (active)
same,max response,[20],-1.73% (inactive) and 0.566% (inactive)

# From PubChem BioAssay (NCATS)
